This passage reports growth inhibition results from PubChem BioAssay (NCI).

Compounds without any hit were thinned out: in the full panel of roughly 79,000, 15% have a hit. Activity calls are given as the source filed them. Rule as the data show it: active = growth inhibition above about 70%; inactive = the rest. Where a SMILES comes first, the peptide text is derived from it. The star is where a group is joined. Boc = CC(C)(C)OC(=O)*; tBu = CC(C)(C)*

A short description of this experiment: NCI Yeast Anticancer Drug Screen. Data for the cln2 rad14 strain (AID 165).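 Also: 0% = growth equal to vehicle treated cultures.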 The conditions noted are these: S. cerevisiae cln2 rad14 strain, at 50.0 µM, active compounds read high. In short, it runs like this:
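Each compound was tested on cln2 rad14 yeast. Inhibition of growth was calculated against vehicle-exposed controls.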
For `Cc1sc2nc(N(C)C)oc(=O)c2c1C`, the growth inhibition was 1.5% (inactive).
Next, `Cc1ccc(S(=O)(=O)NN=C2C(C)(C)C(=O)C2(C)C)cc1`: 32.1% (inactive); `Cc1ccc(OC(=O)NC(C)(C)C)cc1`: -35.1% (inactive); `OC1c2ccccc2-c2ccccc21`: -22.3% (inactive).
As for `O=C(CNC(=O)c1ccccc1)Nc1ccc([N+](=O)[O-])cc1`, the growth inhibition is 26.8% (inactive).
On to `O=[N+]([O-])c1ccc(N/N=C/C(Br)(Br)Br)c([N+](=O)[O-])c1`, for which the growth inhibition was -11.9% (inactive).
The same measure for `O=C1C(NS(=O)(=O)c2ccccc2)=C(N(Cc2ccccc2)Cc2ccccc2)C(=O)c2ccccc21`: 2.1% (inactive).
The same measure for `O=c1c2ccccc2[nH]c2ccc(Br)cc12`: -6.1% (inactive); for `CC(=O)Nc1ccc(NC(=O)Nc2cc(Cl)ccc2C)cc1`: 13.1% (inactive).
`Cc1ccc2nc(-c3ccc(-c4nc5ccc(C)cc5o4)c(O)c3)oc2c1`: the growth inhibition is 2.95% (inactive).
The same measure for `CCN/C(C)=C\C(=O)OCC`: -17.2% (inactive).
Next, `O=S(=O)(O)c1cc(Cl)c(O)c(Cl)c1`: -41.9% (inactive); `Clc1ccc2nc(/C=C/c3ccccc3)ccc2c1`: 3.35% (inactive); `O=S(=O)(O)CNc1ccc(Cl)cc1`: -29.7% (inactive).
`CC(=O)N1CC(=O)N2C(=O)/C(=C/c3ccc(Cl)cc3)N=C12`: the growth inhibition is 3.35% (inactive).
As to `Cc1ccc(S(=O)(=O)C(C#N)CCC(=O)c2ccc(Cl)cc2)cc1` (stereo not given), the growth inhibition was 9.45% (inactive).
The same measure for `COc1ccc(N2NC(c3ccccc3)(c3ccccc3)C(C)C2=O)cc1` (stereo not given): 5.2% (inactive); for `NC(=O)N/N=C1\CCCCC12CCCCC2`: -16.1% (inactive).
Regarding `CCCCCCCCCCCCCCCCOc1ccc(Sc2ccc([N+](=O)[O-])cc2)cc1`, the growth inhibition was -3.9% (inactive).
Next, `CCC(=O)CC(=O)C(=O)OC`: -15.7% (inactive).
The same measure for `Cc1ccc(S(=O)(=O)C(=S)N(C)N(C)C)cc1`: -12.9% (inactive); for `CC1CCCC2(CN=C(Nc3ccccc3)O2)C1` (stereo not given): -75% (inactive).
For `O=C(CC(C(=O)c1cccs1)c1cccs1)c1ccsc1` (stereo not given), the growth inhibition was 11.1% (inactive).
`Cc1ccc(NC(=NCCCN(C)C)C(c2ccccc2)c2ccccc2)cc1`: the growth inhibition is 0.4% (inactive).
Next, `COc1cc2c(cc1OC)[C@H]1C(COC(=O)Nc3ccccc3)CN1CC2` (stereo not given in full): -9.75% (inactive); `O=c1[nH]c(=O)n(C2OC(COP(=O)(O)OP(=O)(O)OC3OC(CO)C(O)C(O)C3O)C(O)C2O)cc1F` (stereo not given): 18.9% (inactive).
Next, `COC1=C2CC(C)CC(OC)C(OC(C)=O)C(C)/C=C(\C)C(OC(N)=O)C(OC)/C=C\C=C(/C)C(=O)NC(=CC1=O)C2=O` (stereo not given): 87.2% (active); `NS(=O)(=O)c1ncc(C(=O)N2CCN(Cc3ccccc3)CC2)[nH]1`: -11.7% (inactive); `CC(C)(OC(=O)Nc1ccccc1)c1ccc([N+](=O)[O-])cc1`: -25.5% (inactive).
The same measure for `CCCOC(=O)c1c(C)c(C)cc(C)c1C`: 11.8% (inactive); for `CCOC(=O)Nc1nc(-c2ccc(Br)cc2)cs1`: -37.6% (inactive).
For `O=c1[nH]cc(CCOCc2ccccc2)c(=O)[nH]1`, the growth inhibition was 34.2% (inactive).
Regarding `CS(=O)(=O)/C=C/c1ccccc1`, the growth inhibition is 1.8% (inactive).
Take `c1ccc2c3c([nH]c2c1)CCCCCC3`: the growth inhibition was 13.2% (inactive).
The same measure for `O=C(O)c1ccccc1C(=O)CC(O)(C(F)(F)F)C(F)(F)F`: -31.3% (inactive).
Take `CSc1ccc2c(c1)Cc1cc(NC(C)=O)ccc1-2`: the growth inhibition was -12.3% (inactive).
The same measure for `Cc1c(F)c(N)c2c(=O)cc(-c3ccc(N)c(F)c3)oc2c1F`: 21.3% (inactive); for `CC(OC(C)(C)C)C(NC(=O)C(N)CCCCNC(=O)OC(C)(C)C)C(=O)NC(Cc1ccccc1)C(=O)O` (stereo not given) (H-Lys(Boc)-Thr(tBu)-Phe-OH; configuration not given here): -14.8% (inactive).
Next, `COc1ccc(/C=C\c2cc(OC)c(OC)c(OC)c2)cc1OC`: 3.05% (inactive); `COc1ccc(NC(=O)Nc2ccc(Cl)cc2C)cc1`: -12.2% (inactive).
